Shown are actives, neighbours in structure and some others; about 5.2% of the full set was active somewhere.
mIDH1 inhibitor: qHTS for Inhibitors of mutant isocitrate dehydrogenase 1 (IDH1): qHTS | Isocitrate dehydrogenase [NADP] cytoplasmic (Homo sapiens), O75874 | IDH1-R132H enzyme, NADPH consumption, diaphorase/resazurin fluorescence | Potency, µM (top dose mostly 76.6 µM), without a hit: at the highest dose activity change, negative = inhibition, actives largely listed as inhibitors | 390,000 compounds, 0.093% hits; note: nearly all actives have a fitted effect of over 65% in size
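IDH1-R132H (0.5 ug/mL dispensed) in pH 7.5 Tris buffer was preincubated 30 min with compound, then given a substrate mix of 0.016 mM NADPH and 2 mM alpha-KG for 80 min at room temperature; remaining NADPH was read by diaphorase/resazurin fluorescence.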
Sfp PPTase inh: qHTS Assay for Inhibitors of Bacillus subtilis Sfp phosphopantetheinyl transferase (PPTase); 4'-phosphopantetheinyl transferase ffp (Bacillus subtilis), Q9F4F7; Biochemical Sfp PPTase activity, qHTS; Potency, µM, for inactives: largest response in the series, negative = inhibition, hits mostly inhibitors; 310,000 compounds, 3.5% hits; AID 1490, 2009;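 note: the enzyme is Sfp with the accession as filed and its product quenches rhodamine fluorescence; 0% = enzyme reaction without inhibitor and -100% = no enzyme wells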
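Reaction rates are the 30-min fluorescence difference (ex 525, em 598 nm) in wells containing 15 nM Sfp, 5 uM rhodamine-CoA and 12.5 uM BHQ-2-YbbR at pH 7.6 with 10 mM MgCl2.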
TrxR1 inh: qHTS Assay for Inhibitors of Mammalian Selenoprotein Thioredoxin Reductase 1 (TrxR1): qHTS; Thioredoxin reductase 1, cytoplasmic (Rattus norvegicus), O89049; recombinant rTrxR1, NADPH fluorescence consumption, selenite substrate; 390,000 compounds, 1% hits; AID 588453, 2011; Potency, µM (titrated, usually from 114 µM), without a hit: at the highest dose activity change, negative = inhibition, usual class: inhibitors; note: nearly all actives have a fitted effect of over 65% in size
Target sequence (O89049 whole entry, looked up): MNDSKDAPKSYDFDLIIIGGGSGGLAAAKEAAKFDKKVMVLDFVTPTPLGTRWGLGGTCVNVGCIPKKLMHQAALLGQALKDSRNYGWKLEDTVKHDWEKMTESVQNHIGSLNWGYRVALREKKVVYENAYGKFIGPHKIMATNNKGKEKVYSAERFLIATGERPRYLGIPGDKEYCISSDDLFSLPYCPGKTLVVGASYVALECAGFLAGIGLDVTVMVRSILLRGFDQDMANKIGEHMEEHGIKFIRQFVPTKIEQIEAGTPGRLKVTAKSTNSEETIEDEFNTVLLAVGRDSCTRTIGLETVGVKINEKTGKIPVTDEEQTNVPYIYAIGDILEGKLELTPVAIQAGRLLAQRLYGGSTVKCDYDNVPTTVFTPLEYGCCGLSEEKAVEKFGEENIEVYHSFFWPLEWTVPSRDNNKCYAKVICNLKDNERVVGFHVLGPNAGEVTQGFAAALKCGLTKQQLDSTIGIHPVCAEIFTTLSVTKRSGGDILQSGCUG
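Rat TrxR1 (90 nM in the dispensed reagent) was pre-reduced with 400 uM NADPH for 5 min at room temperature, then incubated with compound for 15 min. After 400 uM selenite was added, NADPH fluorescence (Ex 340/Em 450 nm) was followed for 8 min.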
PLK1 PBD block: qHTS for Inhibitors of PLK1-PDB (polo-like kinase 1 - polo-box domain): Primary Screen. Serine/threonine-protein kinase PLK1 (Homo sapiens), P53350. 360,000 compounds, 2.8% hits. Plk1 PBD binding of FITC phosphopeptide, fluorescence polarization. Potency, µM, for inactives: max response, negative = inhibition, usual class: inhibitors; note: series mostly up to about 57 µM; nearly all actives have a fitted effect of over 65% in size
TrxR1 substrate: qHTS Assay for Substrates of Mammalian Selenoprotein Thioredoxin Reductase 1 (TrxR1): qHTS; Thioredoxin reductase 1, cytoplasmic (Rattus norvegicus), O89049; purified TrxR1 substrate turnover, NADPH consumption readout; Potency, µM (top dose mostly 114 µM), for the others: at the top dose activity change, negative = substrate turnover; 390,000 compounds, 0.01% hits; AID 588456, 2011; note: nearly all actives have a fitted effect of over 50% in size
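Rat TrxR1, dispensed at 90 nM, was prereduced with 400 uM NADPH (final) for 5 min at ~22 deg C, then incubated with compound 15 min before 400 uM selenite. A first-read NADPH fluorescence drop versus no-compound background flagged substrates.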
VDR inh: Inhibitors of the vitamin D receptor (VDR): qHTS. Vitamin D3 receptor (Homo sapiens), P11473. VDR-SRC2-3 peptide fluorescence polarization, 2 h. Potency, µM, for inactives: max response, negative = inhibition, usual class: inhibitors. 400,000 compounds, 0.93% hits. AID 504847, 2011
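Reagent solutions, kept cold and dark, are dispensed first; compounds are then pinned in at 23 nl, plates briefly spun, and incubated 2 h at ambient temperature. Inhibition of VDR–SRC2-3 peptide binding is read by fluorescence polarization.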
* hit, by the source's call; ? = inconclusive; nt = not tested or not shown; ! = not confirmed by another sample; [ ] = remark or other dose. Calls come from the whole dose curve; as a rule, active = well fitted curve in the direction sought with a large enough effect; inconclusive = small, poorly fitted or top-dose-only effect, or another doubt; inactive = no such curve, though single readings can be large; an effect the other way counts as inactive or inconclusive. Unless noted, % is set by controls: 0 for no effect and ±100 for the full control effect; potency is the fitted concentration of half-maximal effect.

SMILES	mIDH1 inhibitor	Sfp PPTase inh	TrxR1 inh	PLK1 PBD block	TrxR1 substrate	VDR inh
Cc1ccc(/C=C/C(=O)Nc2cc(=O)n(C)c(=O)n2C)o1	6%	-81%	7.9µM*	-17%	-5%	?
CC1CCCCC1NCc1cccc([N+](=O)[O-])c1 (stereo not drawn)	-1%	-12%	?	27µM*	-6%	-13%
CCOC(=O)c1c(NC(=O)c2c(C(=O)O)cccc2[N+](=O)[O-])sc2c1CCCC2	-4%	18µM*	-5%[57.1 µM]	12µM*	1%[57.1 µM]	?
COc1ccc(OCC(=O)NCCS(=O)(=O)N2CCN(c3cccc(Cl)c3)CC2)cc1	-2%	nt	-12%[57.1 µM]	nt	-7%[57.1 µM]	6%
Cc1ccc2oc(-c3ccc(NC(=O)CCC(=O)O)cc3)nc2c1	-3%	nt	29%	nt	325%	-7%
Cc1ccccc1-c1ccc2ncnc(N3CCNCC3)c2c1	nt	0%	nt	nt	nt	50µM*
COc1ccc(C2=NC(c3ccc(Cl)cc3)C(c3ccc(Cl)cc3)N2C(=O)N2CCNC(=O)C2)c(OC(C)C)c1 (stereo not drawn)	nt	-22%	nt	nt	nt	50µM*
CC1(C)CC(=O)C2=C(C1)c1c(ccc3ccccc13)NC2c1ccc(C(=O)O)cc1 (stereo not drawn)	6%	5%	74%[57.1 µM]	-19%	286%[57.1 µM]	-4%
CC1(C(=O)NCc2cccs2)Cc2c(-c3ccc(C(N)=O)cc3)ccnc2O1 (stereo not drawn)	nt	nt	nt	-5%	nt	nt
CCO[C@@H]1OC(C(=O)NCc2ccccc2)=C[C@H](C)[C@H]1CCCO	12%	12%	-8%	4%	-2%	-1%
O=C(C(=O)N1CCN(c2ccccc2)CC1)c1ccncc1	nt	nt	nt	-3%	nt	nt
CN(Cc1ccco1)S(=O)(=O)c1nnc(NC(=O)c2ccccc2Cl)s1	13%	-29%	25µM*!	?	2%	?
O=Nc1c(O)[nH]c2c(Cl)c(Cl)ccc12	nt	-17%	nt	nt	nt	-18%
CCc1ccccc1NNC(=O)c1sccc1Cl	nt	nt	-15%	nt	5%	-14%
CCN(C(=S)Nc1cc(S(=O)(=O)N2CCOCC2)ccc1Cl)c1cccc2ccccc12	11%	4µM*	-22%	-12%	87%	-18%
CCON1C(=O)C2(CCCCC2)C(=O)C12C=CCCC2 (stereo not drawn)	5%	nt	2%[57.1 µM]	-3%	10%[57.1 µM]	-6%
COc1cc2c3c(c1)/C(=C1/SC(NC(C)=O)=NC1=O)C(=O)N3C(C)(C)C=C2C	8%	35µM*	?	-13%	-9%	?
CN(C)c1ccc(NC(=O)N2CCOCC2)cc1	14%	40µM*	-14%	-6%	-13%	14µM*
CCCCCC(=O)N1c2ccccc2C(C)(c2ccccc2)CC1(C)C (stereo not drawn)	14%	nt	6%	nt	6%	6%
CS(=O)(=O)Nc1ccc(C(=O)NCCSCc2ccco2)cc1	8%	-11%	-1%[57.1 µM]	-8%	6%[57.1 µM]	3%
Cc1cc(C)c2c(n1)sc1c(=O)n(-c3cc(Cl)ccc3C)nnc12	-1%	nt	20%	nt	3%	11%
O=C1O[C@H](CN2CCOCC2)CN1/N=C\c1ccc([N+](=O)[O-])o1	nt	19%	nt	nt	nt	28µM*
COc1cccc(/C=C2\CCC(C3CCCC3)C2=O)c1 (stereo not drawn)	6%	-1%	5%[57.1 µM]	-13%	14%[57.1 µM]	-1%
Cc1cc(O)cc2c1C(=O)/C(=C/c1ccco1)O2	3%	-10%	?	?	-6%	4%
CN(C)CCNCCCOc1ccccc1-c1ccccc1	nt	50µM*	nt	nt	nt	nt
SMILES	mIDH1 inhibitor	Sfp PPTase inh	TrxR1 inh	PLK1 PBD block	TrxR1 substrate	VDR inh
CCOC(=O)c1c(NC(=O)COC(=O)CCCOc2ccc(OC)cc2)sc(C(=O)N(C)C)c1C	3%	nt	5%	-2%	-2%	11%
COc1ccc(C=CC(=O)c2ccc(OC)c(OC)c2O)cc1OC	0%	nt	-31%[57.1 µM]	-9%	-8%[57.1 µM]	?
O=C(CSc1nc(-c2ccccc2)cs1)NCc1ccco1	1%	-12%	2%[57.1 µM]	-10%	6%[57.1 µM]	0%
Cc1ccc(-c2[nH][nH]c(=O)c(=O)c2N=Nc2ccccc2)cc1	2%	13%	-11%	30µM*	-6%	-18%
Cc1ccc2c(CC(=O)Nc3ccc(S(=O)(=O)N4CCCCC4C)cc3)coc2c1 (stereo not drawn)	1%	nt	26%	nt	2%	6%
O=C1[C@H]2CCC=C[C@H]2[C@H](c2ccccc2Br)N1Cc1ccccc1	-16%	-16%	-21%	-14%	-8%	56µM*
O=C(Nc1cccc(F)c1)/C(=C\c1ccco1)NC(=O)c1cccs1	3%	56µM*	-16%	-20%	-3%	-6%
COc1ccc(CNc2nc(NCc3ccc(OC)cc3)c3ncn(C(C)C)c3n2)cc1	nt	-10%	nt	nt	nt	-5%
CC1CCc2c(sc(N)c2C(N)=O)C1 (stereo not drawn)	5%	-83%	6%[57.1 µM]	27µM*	6%[57.1 µM]	?
Cn1c(=O)c2c(ncn2CC(=O)Nc2cc(S(=O)(=O)N3CCCCC3)ccc2Cl)n(C)c1=O	0%	nt	13%	?	-4%	-8%
Cc1cc2c(cc(C(=O)OCC(=O)NC3CCCCC3)n2C)o1	-2%	nt	8%	27µM*	19%	?

Bioassay records as filed in PubChem BioAssay.
